BioA inh: inhibitors of Mycobacterium tuberculosis BioA enzyme. actives 0.096% (n = 360,000). AID 602481. purified M. tuberculosis BioA enzyme, plate reader. inhibition, % at 9.99 µM; in the data active = inhibition above about 40%
Yp Topo-I inh: Y. pestis Topo-I inhibition via cleavage products. Y. pestis Topo-I cleavage product accumulation, plate reader. activity, % at 10 µM. actives 0.064% (n = 360,000). AID 504884; in the data active = activity above about 50%, passing the limit was not always enough
TcdB GH inh: inhibitors of Clostridioides difficile toxin B glycohydrolase; inhibition, % at 9.99 µM; actives 0.24% (n = 350,000); TcdB glycohydrolase enzymatic assay, plate reader; P18177; AID 652162; in the data active = inhibition above about 10%
An asterisk follows results filed as active; x = not tested or not shown. Hits are enriched below; roughly 0.32% of the tested compounds scored in any of these assays.

SMILES	BioA inh	Yp Topo-I inh	TcdB GH inh
Cc1ccc(S(=O)(=O)Nc2cccc3c2O[C@@H](CN(C)C)[C@@H](C)CN([C@H](C)CO)C3=O)cc1	0	x	1
CCC(=O)N1CC[C@H]2[C@@H]1c1cc(-c3ccc(OC)cc3)ccc1N(C)[C@H]2CO	x	x	-1
CCCNC(=O)N(C)C[C@H]1Oc2ncc(C3=CCCC3)cc2C(=O)N([C@@H](C)CO)C[C@@H]1C	-1	x	1
CO[C@H]1CN(C)C(=O)c2ccc(NC(=O)C3CC3)cc2OC[C@@H](C)N(Cc2ccccc2)C[C@@H]1C	1	x	-8
O=[N+]([O-])c1ccc(S(=O)(=O)Nc2nc(-c3ccccc3)cs2)cc1	2	4	13*
Cc1cc(C(=O)CSc2nc(N)cc(=O)[nH]2)c(C)n1CC1CCCO1 (stereo not drawn)	-3	1	12*
NNC(=O)C(=O)Nc1ccc(O)cc1	x	-6	10
Cc1ccc(C(=O)COC(=O)c2cc(=O)[nH]c3ccccc23)cc1	x	-10	11*
Cc1ccc(SCC(=O)NCCC2=CCCCC2)cc1	-5	51*	x
CCCC(=O)Nc1ccc2c(c1)C(=O)N(C)[C@H]1CC[C@@H](CC(=O)NCc3ccccc3F)O[C@H]1CO2	0	x	x
Cc1ccc(NC(=O)c2nc[nH]c2C(=O)NCCN(CCNC(=O)c2[nH]cnc2C(=O)Nc2ccc(C)cc2)CCNC(=O)c2[nH]cnc2C(=O)Nc2ccc(C)cc2)cc1	-3	6	1
CSc1cccc(NC(=S)NC(=O)CCc2ccccc2)c1	-1	13	2
COc1ccccc1NC(=O)N1C[C@@H](O)COC[C@@H]2O[C@@H](CC(=O)NCc3ccccc3)CC[C@H]21	0	x	-1
CC(=O)Oc1cccc2c1C(=O)C1CC=CC(OC(C)=O)C1C2=O (stereo not drawn)	x	61*	-1
CCCN(CCC)CCCNC(=O)c1cn(CCOC)c(=O)c2c1c1ccccc1n2C	-1	2	x
O=C(C[C@H]1C[C@H]2c3cc(NC(=O)Nc4ccc(C(F)(F)F)cc4)ccc3O[C@H]2[C@H](CO)O1)NCc1ccccn1	-1	x	0
COC(=O)C1=C(c2ccc(F)cc2OCc2ccccc2)C[C@@H]2CC[C@H]1N2C(=O)NCCOc1ccccc1	-1	7	10*
COc1ccc(CNC(=O)c2cccs2)cc1	3	1	x
Cc1noc(C)c1S(=O)(=O)Nc1ccc2c(c1)CC(=O)N([C@@H](C)CO)C[C@@H](C)[C@@H](CN(C)C(=O)NC(C)C)O2	-1	x	-5
O=C(Nc1ccncc1)c1ccc(-c2ccccc2)cc1	x	9	11*
COc1cccc(/C=C/C(=O)OCC(=O)c2ccc[nH]2)c1	1	6	-1
O=C(C[C@H]1CC[C@H](NC(=O)C2CCOCC2)[C@@H](CO)O1)Nc1ccc(-c2ccccc2)cc1	-3	x	-1
Cc1ccc(S(=O)(=O)Nc2ccc3c(c2)C(=O)N([C@@H](C)CO)C[C@H](C)[C@H](CN(C)S(=O)(=O)c2ccccc2)OCCCC[C@@H](C)O3)cc1	-2	x	1
CCCC(=O)Nc1ccc2c(c1)OC[C@H](C)N(CC1CCCC1)C[C@@H](C)[C@H](OC)CN(C)C2=O	0	x	0
CC(C)CC#Cc1ccc2c(c1)O[C@H](CN(C)C(=O)Cc1ccccc1)[C@H](C)CN([C@H](C)CO)S2(=O)=O	-2	x	1
SMILES	BioA inh	Yp Topo-I inh	TcdB GH inh
O=C(CCn1nc(-c2ccccc2)c2ccccc2c1=O)Nc1cccnc1	x	2	-1
CN1C(=O)c2cc(NC(=O)c3cccs3)ccc2OC[C@@H]2O[C@@H](CC(=O)N3CCCCC3)CC[C@H]21	10	x	0
O=C(OCn1nnc2ccccc2c1=O)c1cc2ccccc2o1	-1	3	13*
COCC#Cc1ccc2c(c1)O[C@H](CN(C)C(=O)CC1CC1)[C@H](C)CN([C@H](C)CO)S2(=O)=O	-2	x	3
CCC(=O)Nc1ccc2c(c1)C(=O)N(C)C[C@@H](OC)[C@@H](C)CN(Cc1ccccc1C(=O)O)[C@@H](C)CO2	-2	x	-1
C[C@@H]1CN([C@H](C)CO)C(=O)Cc2cc(NC(=O)Nc3cccc4ccccc34)ccc2O[C@H]1CN(C)C(=O)NC1CCCCC1	2	x	0
COc1cccc(-c2ccc3c(c2)[C@H]2[C@H](CCN2C(=O)C2CCC2)[C@H](CO)N3)c1	6	x	x
Cc1ccc(Cc2c(-c3ccccc3)nc3cc(C)ccn23)cc1	-1	36	1
COc1cccc2c1C(=N)c1c(O)c3c(c(O)c1C2=O)CC(O)(C(C)=O)CC3OC1CC(N)C(O)C(C)O1 (stereo not drawn)	x	231*	x
COc1cc2oc3ccc(C#Cc4ccccn4)cc3c(=O)c2cc1OC	-1	4	11*
COc1ccccc1-c1ccc([C@H]2[C@@H](C#N)N(C(=O)C3CC3)[C@H]2CO)cc1	0	x	0
Cc1onc(-c2ccccc2Cl)c1C(=O)NCc1ccccc1	1	8	1
O=C(CCNC(=O)c1ccc(Cl)cc1)NCCC1=CCCCC1	x	12	-4
CC(C)NC(=O)N(C)C[C@H]1Oc2ccc(NC(=O)Nc3ccc(C(F)(F)F)cc3)cc2CC(=O)N([C@@H](C)CO)C[C@@H]1C	1	x	0
COc1cccc(C(=O)C2CCCN(Cc3ccc(F)cc3)C2)c1 (stereo not drawn)	-1	22	13*
CCc1cc(-c2n[nH]c(C)c2-c2nc(C)cs2)c(O)cc1OC	x	24	12*
O=C(NC1CCCCC1)[C@@H]1[C@@H](CO)[C@@H]2Cn3c(cccc3=O)[C@@H]2N1CCc1ccccc1	5	x	1
O=C(C[C@@H]1CC[C@H]2[C@@H](COC[C@H](O)CN2S(=O)(=O)c2ccc(Cl)cc2)O1)NCCN1CCCCC1	x	x	0
C[C@@H]1CN([C@@H](C)CO)C(=O)Cc2cc(NS(=O)(=O)c3ccc(Cl)cc3)ccc2O[C@H]1CN(C)S(C)(=O)=O	4	x	0
CC(Oc1ccc(Cl)cc1)C(=O)Nc1ccccc1N1CCOCC1 (stereo not drawn)	-1	32	3
CN1C[C@H]2[C@@H](c3ccccc31)[C@@H](CO)N2C(=O)c1cccnc1	1	x	-1
COCC(=O)N1CC[C@@H]2[C@@H](CO)N(C)c3ccc(-c4ccccc4)cc3[C@@H]21	x	x	13*
C=CCn1c(SCC(=O)N2CC(=O)Nc3ccccc32)nc2scc(-c3ccccc3)c2c1=O	0	29	16*
CCCNC(=O)C[C@@H]1C[C@H]2c3cc(NC(=O)NC4CCCCC4)ccc3O[C@H]2[C@H](CO)O1	-2	x	0
CN(C)C(=O)C[C@H]1CC[C@@H]2[C@@H](COc3ccc(NC(=O)NCc4ccccc4)cc3C(=O)N2C)O1	3	x	-2
Nc1nc(Cl)cc(NCCc2ccc(O)cc2)n1	x	-6	14*

Bioassay records: PubChem, Broad Institute
